Source: PubChem BioAssay (NCI)
Compounds without any hit were thinned out: in the full panel of roughly 83,000, 20% have a hit.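 For each line, cells grew in 96-well plates with the test compound present at a single concentration for 48 hours.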 Calls of active or inactive are those of the source. The calls were made as follows: active = growth percent below 10; inactive = the rest.

Tests used:
Assay in all cases: NCI-60 one-dose screen, 48 h (100 = growth as untreated, 0 = no growth, -100 = all killed)
Conditions in all cases: 10 µM unless noted
NCI-H23 lung = system: NCI-H23 lung
NCI-H226 lung = system: NCI-H226 lung
NCI-H322M lung = system: NCI-H322M lung
HOP-62 NSCLC = system: HOP-62 NSCLC
NCI-H460 lung = system: NCI-H460 lung
HOP-92 NSCLC = system: HOP-92 NSCLC
NCI-H522 lung = system: NCI-H522 lung
A549/ATCC NSCLC = system: A549/ATCC NSCLC
786-0 renal = system: 786-0 renal
COLO 205 colon = system: COLO 205 colon
DU-145 prostate = system: DU-145 prostate
K-562 leukemia = system: K-562 leukemia
MALME-3M melanoma = system: MALME-3M melanoma
MDA-MB-231 breast = system: MDA-MB-231 breast
RXF 393 renal = system: RXF 393 renal
SF-268 CNS = system: SF-268 CNS
SF-295 CNS = system: SF-295 CNS
SF-539 CNS = system: SF-539 CNS
UACC-257 melanoma = system: UACC-257 melanoma

Measured: growth

Cc1ccc2c(c1)/C(=N\N=C/c1cn(C(C)C)c3ccccc13)C(=O)N2
inactive: NCI-H23 lung 61.7% | NCI-H226 lung 56.1% | NCI-H322M lung 61.1% | HOP-62 NSCLC 49% | NCI-H460 lung 40.5% | HOP-92 NSCLC 71.8% | NCI-H522 lung 14.4% | A549/ATCC NSCLC 60.8% | 786-0 renal 93% | DU-145 prostate 72.2% | K-562 leukemia 22.1% | MALME-3M melanoma 16.2% | MDA-MB-231 breast 50.5% | RXF 393 renal 22.5% | SF-268 CNS 66.4% | SF-295 CNS 68.2% | SF-539 CNS 58.6% | UACC-257 melanoma 59.5%
active: COLO 205 colon -29.8%

O=C(Nc1ccc(C(=O)/C=C/c2ccc(N3CCOCC3)cc2)cc1)Nc1ccc([N+](=O)[O-])cc1
inactive: NCI-H23 lung 83.4% | NCI-H226 lung 45% | NCI-H322M lung 63.1% | HOP-62 NSCLC 105% | NCI-H460 lung 67.9% | HOP-92 NSCLC 120% | NCI-H522 lung 84.1% | A549/ATCC NSCLC 81.3% | 786-0 renal 111% | COLO 205 colon 109% | DU-145 prostate 98% | K-562 leukemia 68.6% | MALME-3M melanoma 108% | MDA-MB-231 breast 94.8% | RXF 393 renal 119% | SF-268 CNS 97.1% | SF-295 CNS 103% | SF-539 CNS 109% | UACC-257 melanoma 99%

COc1ccc(-c2cc(-c3ccc(Cl)cc3)nc(NCCCCNc3ccnc4cc(Cl)ccc34)n2)cc1
active: K-562 leukemia 0.414% | MALME-3M melanoma -18% | UACC-257 melanoma 3.17%
inactive: NCI-H23 lung 86.4% | NCI-H226 lung 75% | NCI-H322M lung 94.4% | HOP-62 NSCLC 78.1% | NCI-H460 lung 89.7% | HOP-92 NSCLC 46.2% | NCI-H522 lung 80% | A549/ATCC NSCLC 91.8% | 786-0 renal 73.5% | COLO 205 colon 30.4% | DU-145 prostate 98.8% | MDA-MB-231 breast 73.4% | RXF 393 renal 26.5% | SF-268 CNS 86.5% | SF-295 CNS 83.8% | SF-539 CNS 64.8%

CCc1cccc(Cl)c1
inactive: NCI-H23 lung 111% | NCI-H226 lung 99.2% | NCI-H322M lung 108% | HOP-62 NSCLC 103% | NCI-H460 lung 110% | HOP-92 NSCLC 93.2% | NCI-H522 lung 92.9% | A549/ATCC NSCLC 98.8% | 786-0 renal 105% | COLO 205 colon 117% | DU-145 prostate 111% | K-562 leukemia 114% | MALME-3M melanoma 120% | MDA-MB-231 breast 112% | RXF 393 renal 114% | SF-268 CNS 106% | SF-295 CNS 110% | SF-539 CNS 104% | UACC-257 melanoma 94%

COc1ccc(NC(=O)Nc2ccc(-c3cccnc3)cc2N2CCC(CO)CC2)cc1
inactive: NCI-H23 lung 27.1% | NCI-H226 lung 86.8% | NCI-H322M lung 59.1% | HOP-62 NSCLC 54% | NCI-H460 lung 60.1% | HOP-92 NSCLC 78.1% | NCI-H522 lung 25.2% | A549/ATCC NSCLC 41% | 786-0 renal 30.8% | COLO 205 colon 70% | DU-145 prostate 55.3% | K-562 leukemia 24.8% | MALME-3M melanoma 67.2% | MDA-MB-231 breast 34.2% | RXF 393 renal 13.1% | SF-268 CNS 52.5% | SF-295 CNS 32% | SF-539 CNS 15.1% | UACC-257 melanoma 46.6%

Clc1ccccc1/C=N\Nc1ccccn1
inactive: NCI-H23 lung 84.9% | NCI-H226 lung 80.8% | NCI-H322M lung 111% | HOP-62 NSCLC 83.8% | NCI-H460 lung 99.2% | HOP-92 NSCLC 83.9% | NCI-H522 lung 91.7% | A549/ATCC NSCLC 93.6% | 786-0 renal 113% | COLO 205 colon 95.7% | DU-145 prostate 105% | K-562 leukemia 94.8% | MALME-3M melanoma 110% | MDA-MB-231 breast 83.3% | RXF 393 renal 107% | SF-268 CNS 96.3% | SF-295 CNS 95.7% | SF-539 CNS 98.5% | UACC-257 melanoma 105%

CC(C)CCSC1=CC(=O)c2ccccc2C1=O
active: HOP-92 NSCLC -74.5% | NCI-H522 lung -68.9% | MALME-3M melanoma -23.5% | MDA-MB-231 breast 0.131%
inactive: NCI-H23 lung 78% | NCI-H226 lung 69.6% | NCI-H322M lung 79.6% | HOP-62 NSCLC 78.4% | NCI-H460 lung 103% | A549/ATCC NSCLC 79.7% | 786-0 renal 90.6% | COLO 205 colon 132% | DU-145 prostate 77% | K-562 leukemia 19.3% | RXF 393 renal 43.8% | SF-268 CNS 74.6% | SF-295 CNS 103% | SF-539 CNS 94.4% | UACC-257 melanoma 58.6%

Cn1cc(-c2nnc(-c3cn(C)c4ncccc34)o2)c2ccccc21
inactive: NCI-H23 lung 51.3% | NCI-H226 lung 64.9% | NCI-H322M lung 75.8% | HOP-62 NSCLC 32.6% | NCI-H460 lung 23.7% | NCI-H522 lung 21.3% | A549/ATCC NSCLC 36% | 786-0 renal 59.7% | COLO 205 colon 25.7% | DU-145 prostate 60% | K-562 leukemia 10.3% | MALME-3M melanoma 19.3% | MDA-MB-231 breast 38.5% | RXF 393 renal 10% | SF-268 CNS 51.1% | SF-295 CNS 13.1% | SF-539 CNS 27.7% | UACC-257 melanoma 73.6%
active: HOP-92 NSCLC 7.94%
